# PubChem BioAssay
# Active and inactive are the calls of the source.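 How the source made its calls, unless noted: active means inhibition of the reporter signal at or above 50%; inactive means inhibition below 50%.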
# How the values were obtained:
# [1] = inhibitors of TNFa-induced NFkB p65 translocation, primary screen, imaging, HUVEC, MLSMR starter and 10KST1 sets (AID 438;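 active means inhibition above 20% together with a positive visual image hit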;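 further: compound added about 3h40 before a 20 min TNFalpha stimulation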;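 on inhibition: signal is the nuclear over cytoplasmic p65 intensity ratio per well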); settings: HUVEC TNFa-induced p65 nuclear translocation; cell count: measured here: nuclei count (cytotoxicity indicator), at 2.08 µM; inhibition: at 2 µM, stronger effect = higher value, 0% TNFa-plus-vehicle, 100% no-TNFa wells
# [2] = inhibitors of mutant huntingtin aggregation, primary screen, imaging, exon1htt(103Q)mCFP cells, high-content imaging (AID 483;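 active means visual image review flags a hit and inhibition of aggregation exceeds 20%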;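 further: compound exposure lasted 3 days before fixation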;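 on nuclei count: percent of the per-plate median nuclei count of sample wells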); settings: exon1htt(103Q)mCFP cell line, aggregate imaging, at 2 µM; inhibition of aggregation: stronger effect = higher value; nuclei count: measured here: cell count, toxicity
# [3] = inhibitors of E-selectin induction by TNFa, primary screen, imaging, HUVEC, immunofluorescence, MLSMR starter and 10KST1 sets (AID 487;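 active means visually confirmed hit in the image check and inhibition above 20%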;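 on inhibition: signal is fraction of cell area covered by stained E-selectin grains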;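 on nuclei count: 100% = median nuclei count of all wells on the same plate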); settings: HUVEC TNFalpha-induced E-selectin immunofluorescence imaging, at 2 µM; inhibition: stronger effect = higher value; nuclei count: measured here: cell number, toxicity
# [4] = target: Voltage-gated potassium channel subunit beta-2 (Rattus norvegicus) (UniProt P62483); test: KvBeta enzyme negative modulators, primary screen, biochemical, NADPH fluorescence (AID 622;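 active means fluorescence slope higher than the sample average by over 3 SD, cut at about -0.22 in these data, passing the limit was not always enough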;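 further: slope of raw intensity against log time taken from 70 to 1610 s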); settings: recombinant KvBeta, 4-cyanobenzaldehyde reduction, at 10 µM, stronger effect = higher value
# Sequence of Voltage-gated potassium channel subunit beta-2 (Rattus norvegicus) (P62483 whole entry, looked up): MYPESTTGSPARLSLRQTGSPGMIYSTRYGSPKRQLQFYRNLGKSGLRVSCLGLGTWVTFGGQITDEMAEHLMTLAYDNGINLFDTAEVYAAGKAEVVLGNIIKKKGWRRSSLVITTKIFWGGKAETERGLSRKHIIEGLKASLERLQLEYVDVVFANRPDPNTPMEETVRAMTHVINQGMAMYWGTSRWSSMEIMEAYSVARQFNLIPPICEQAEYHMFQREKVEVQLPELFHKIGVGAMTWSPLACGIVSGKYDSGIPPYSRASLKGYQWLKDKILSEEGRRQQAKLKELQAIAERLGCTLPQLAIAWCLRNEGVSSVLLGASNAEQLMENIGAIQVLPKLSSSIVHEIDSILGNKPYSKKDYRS
# [5] = target: Voltage-gated potassium channel subunit beta-2 (Rattus norvegicus) (UniProt P62483); test: KvBeta positive modulators, primary screen, biochemical, NADPH fluorescence (AID 623;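 active means NADPH fluorescence slope more negative than the mean of all samples by about 3 SD, 99.7% confidence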;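 further: fluorescence intensity change per second fitted from 20 to 320 s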); settings: Recombinant KvBeta, NADPH fluorescence decrease slope, 10 min; at 10 µM; stronger effect = lower value
# [6] = target: Alpha-2C adrenergic receptor (Homo sapiens) (UniProt P18825); test: modulators of alpha2C/GIRK thallium flux, primary screen, cell-based, HEK293 alpha2C/GIRK1/2 (AID 624;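 active means fluorescence slope after compound addition differing from the mean of all screened samples at 99.7% confidence, in either direction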;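 further: slope of fluorescence ratio to pre-addition baseline per second over 15 to 24 s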); settings: thallium flux BTC fluorescence, at 10 µM, actives lie on both sides
# Sequence of Alpha-2C adrenergic receptor (Homo sapiens) (P18825 whole entry, looked up): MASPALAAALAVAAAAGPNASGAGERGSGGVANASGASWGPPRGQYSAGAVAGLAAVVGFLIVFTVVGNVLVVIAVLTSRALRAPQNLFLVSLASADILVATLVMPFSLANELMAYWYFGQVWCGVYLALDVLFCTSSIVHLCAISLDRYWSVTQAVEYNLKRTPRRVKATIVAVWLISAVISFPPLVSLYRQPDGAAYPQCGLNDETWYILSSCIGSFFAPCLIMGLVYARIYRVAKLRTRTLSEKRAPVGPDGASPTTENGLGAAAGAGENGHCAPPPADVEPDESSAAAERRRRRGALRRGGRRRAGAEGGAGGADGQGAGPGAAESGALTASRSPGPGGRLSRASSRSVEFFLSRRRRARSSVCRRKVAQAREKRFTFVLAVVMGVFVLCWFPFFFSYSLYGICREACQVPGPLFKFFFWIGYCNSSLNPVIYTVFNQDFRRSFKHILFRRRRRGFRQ
# [7] = inhibitors of Sendai virus-induced IRF3 signaling, primary screen, TLR/RLR signaling modifier project, cell-based, Sendai virus stimulus, luciferase, 10K MLSCN set (AID 602276;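 active means inhibition at or above 50% at 10 µM; inactive means inhibition below 50%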;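 further: firefly luciferase from ISG56 promoter only with Renilla not read in this screen; 0% = Sendai virus plus DMSO and 100% = medium plus DMSO without virus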); settings: HEK293 RL24 IRF3 luciferase reporter, at 10 µM, stronger effect = higher value
# [8] = inhibitors of poly I:C-induced TLR3 signaling, primary screen, cell-based, poly I:C stimulus, luciferase, 10K MLSCN set (AID 602277); settings: HEK293-TLR3 RL24 IRF3 luciferase reporter, at 10 µM, stronger effect = higher value
SMILES,cell count [1],inhibition [1],inhibition of aggregation [2],nuclei count [2],inhibition [3],nuclei count [3],fluorescence slope [4],NADPH fluorescence slope [5],slope [6],inhibition [7],inhibition [8]
CCCCCC1CC(CC(C)C(=O)Nc2nncs2)C(=O)O1 (stereo not drawn),629,-7.3% (inactive),-20.6% (inactive),112%,-68% (inactive),85.5%,-0.369 (inactive),2.3e-05 (inactive),0.00624 (inactive),11.3% (inactive),20.7% (inactive)
CC1CC(=O)c2cnc(NCC3CCCO3)nc2C1 (stereo not drawn),613,13.9% (inactive),-14% (inactive),106%,12.9% (inactive),107%,-0.404 (inactive),-2.9e-05 (inactive),0.00446 (inactive),6.29% (inactive),-1.06% (inactive)
CC(=O)N1CCN(c2ccc(N=Cc3c(O)n(Cc4ccccc4)c(=O)[nH]c3=O)cc2)CC1,344,6.8% (inactive),-13.5% (inactive),102%,-9.7% (inactive),105%,-0.525 (inactive),1.9e-05 (inactive),0.00469 (inactive),14.1% (inactive),22.9% (inactive)
CCCn1cnc2c(cnn2-c2ccc(F)cc2)c1=O,451,5.5% (inactive),11.2% (inactive),85.6%,-41.5% (inactive),124%,-0.536 (inactive),1.4e-05 (inactive),0.00574 (inactive),-35.2% (inactive),-147% (inactive)
COc1ccc(N(CC(=O)Nc2ccc3c(c2)OCO3)S(=O)(=O)c2c(C)nn(C)c2C)cc1,538,11.9% (inactive),17.9% (inactive),51%,-46% (inactive),105%,-0.57 (inactive),-4.5e-06 (inactive),0.00577 (inactive),10.2% (inactive),17.3% (inactive)
CCCN(CCC)C(=O)c1c(C)[nH]c(C(=O)OCC)c1C,740,0.6% (inactive),2% (inactive),109%,-78.7% (inactive),106%,-0.605 (inactive),-2.3e-05 (inactive),0.00726 (inactive),-15.1% (inactive),-1.04% (inactive)
Cc1cc(C(=O)NCCCN2CCOCC2)n(-c2ccccc2)n1,624,3.3% (inactive),-11.9% (inactive),92.5%,-29.6% (inactive),115%,-0.519 (inactive),-2.1e-05 (inactive),0.00682 (inactive),9.1% (inactive),24.9% (inactive)
c1ccc(Cn2ncc3c2ncn2c(-c4ccncc4)nnc32)cc1,430,-10.4% (inactive),-7.2% (inactive),117%,-36% (inactive),98.3%,-0.517 (inactive),-1.5e-05 (inactive),0.00557 (inactive),-13.1% (inactive),-7.97% (inactive)
CCOC(=O)c1ccc(NC(=O)c2ccc(NS(C)(=O)=O)cc2)cc1,473,-4.3% (inactive),8.8% (inactive),95.3%,32.9% (inactive),95.1%,-0.401 (inactive),4e-05 (inactive),0.00834 (inactive),6.57% (inactive),11.9% (inactive)
O=C(NC1CCCC1)C(c1cccs1)N(Cc1ccco1)C(=O)Cn1nnc(-c2cccs2)n1 (stereo not drawn),482,-3.3% (inactive),-7.1% (inactive),102%,3.8% (inactive),101%,-0.487 (inactive),-3.1e-05 (inactive),0.00489 (inactive),20.2% (inactive),23.1% (inactive)
CCn1nnc(NC(=O)c2ccccc2Br)n1,229,10.3% (inactive),6.4% (inactive),66%,12.4% (inactive),95.4%,-0.385 (inactive),-5.5e-05 (inactive),0.00604 (inactive),-19.8% (inactive),-39.6% (inactive)
CCCn1c(OC)nc2c1c(=O)n(C)c(=O)n2C,660,-3.7% (inactive),2.9% (inactive),104%,-34.6% (inactive),124%,-0.426 (inactive),-5.4e-05 (inactive),0.00615 (inactive),15.2% (inactive),33.4% (inactive)
COC(=O)C(CC(C)C)NC(=O)CSc1nc(-c2ccccc2)c(C#N)c(=O)[nH]1 (stereo not drawn),467,-10.9% (inactive),-13% (inactive),64.5%,-3.8% (inactive),81.7%,-0.402 (inactive),-0.000101 (inactive),0.0059 (inactive),15.4% (inactive),28.8% (inactive)
Cn1c(C(=O)NCCN2CCN(c3ccccc3F)CC2)cc2c(=O)n(C)c3ccccc3c21,1100,11% (inactive),12.6% (inactive),119%,-30.2% (inactive),112%,-0.571 (inactive),-2.1e-05 (inactive),0.00598 (inactive),4.48% (inactive),16% (inactive)
O=C(NC1CC1)c1ccc(S(=O)(=O)NCC2CCCCC2)cc1,535,-8% (inactive),18.7% (inactive),102%,-58.9% (inactive),112%,-0.508 (inactive),2.4e-05 (inactive),0.00635 (inactive),3.23% (inactive),5.07% (inactive)
O=C(CSc1ncnc2c1oc1ccccc12)NCc1ccco1,398,1.5% (inactive),-6.6% (inactive),99.3%,-38.6% (inactive),105%,-0.61 (inactive),-2.9e-05 (inactive),0.00442 (inactive),15.1% (inactive),25% (inactive)
COc1ccccc1NC(=O)N(C1CCCC1)C1CCN(C(C)=O)CC1,830,18.5% (inactive),-7% (inactive),98%,-61.6% (inactive),123%,-0.582 (inactive),-3.7e-05 (inactive),0.00578 (inactive),12.4% (inactive),34.4% (inactive)
Clc1ccc(OCc2nc(-c3ccccn3)no2)c(Br)c1,814,1.8% (inactive),4.2% (inactive),95%,-1.9% (inactive),121%,-0.595 (inactive),-8.6e-06 (inactive),0.00567 (inactive),-31.1% (inactive),-134% (inactive)
CCOc1cc(C2C(C#N)=C(N)Oc3n[nH]c(CC)c32)ccc1OCCN1CCOCC1 (stereo not drawn),421,23.4% (active),12.6% (inactive),108%,-49.3% (inactive),101%,-0.506 (inactive),-3.1e-05 (inactive),0.00486 (inactive),14.3% (inactive),15.9% (inactive)
Cn1c(SCC(=O)c2cc3ccccc3o2)nnc1-c1ccccc1,621,8% (inactive),-8.5% (inactive),66%,-44.5% (inactive),106%,-0.527 (inactive),-2.6e-05 (inactive),0.00718 (inactive),10.2% (inactive),16.3% (inactive)
COc1cccc(N2CCN(CC(=O)Nc3nnc(-c4ccccc4)s3)CC2)c1,417,0.2% (inactive),2.3% (inactive),105%,-120% (inactive),118%,-0.472 (inactive),8.2e-07 (inactive),0.00594 (inactive),16% (inactive),22% (inactive)
O=C(c1cccnc1)N1CCN(Cc2ccc3c(c2)OCO3)CC1,64,11% (inactive),-2.8% (inactive),88.3%,29.2% (inactive),87.6%,-0.411 (inactive),-5.6e-05 (inactive),0.00498 (inactive),14.2% (inactive),13.5% (inactive)
CCOc1nc(-c2ccccc2)ccc1-c1noc(-c2ccc(OC)c(OC)c2)n1,418,11.7% (inactive),-27.9% (inactive),99.7%,-27% (inactive),107%,-0.385 (inactive),5.6e-06 (inactive),0.0092 (inactive),8.22% (inactive),9.49% (inactive)
O=C(c1ccc(Cl)s1)N1CCN(c2nc3ccccc3s2)CC1,721,-17.3% (inactive),-16.4% (inactive),104%,-31.6% (inactive),107%,-0.392 (inactive),2e-05 (inactive),0.00557 (inactive),8.1% (inactive),6.32% (inactive)
COc1cc(NC(=O)C(C)Oc2ccccc2)c(C(=O)O)cc1OC (stereo not drawn),622,-1.5% (inactive),-0.9% (inactive),108%,-23.7% (inactive),101%,-0.606 (inactive),-2.5e-05 (inactive),0.00509 (inactive),19% (inactive),19.4% (inactive)
O=C(NCN1CCCCC1)c1cnccn1,604,-9.2% (inactive),-3.4% (inactive),102%,-101% (inactive),115%,-0.425 (inactive),-8.7e-05 (inactive),0.00561 (inactive),13.6% (inactive),29% (inactive)
CCOC(=O)Cc1ccc(NS(=O)(=O)c2ccc(SC)cc2)cc1,326,-7.2% (inactive),-3.4% (inactive),97.6%,-95.5% (inactive),109%,-0.494 (inactive),-6.8e-05 (inactive),0.00542 (inactive),-2.4% (inactive),9.62% (inactive)
O=C(O)c1cc2nc(-c3ccc(F)cc3)cc(C(F)(F)F)n2n1,435,4.9% (inactive),-0.7% (inactive),97.9%,26.5% (inactive),110%,-0.385 (inactive),-4.1e-05 (inactive),0.00272 (inactive),0.989% (inactive),19.6% (inactive)
